D2 PAM-1 = human D2 receptor positive allosteric modulation; P14416; DiscoveRx D2 beta-arrestin cells, luminescence, 90 min; 100% = 57 uM dopamine signal; AID 624464; 0.23% of 360,000 active; potentiation, % (concentration not given with the values); in the data active = potentiation above about 50%
Target sequence (P14416 whole entry, looked up): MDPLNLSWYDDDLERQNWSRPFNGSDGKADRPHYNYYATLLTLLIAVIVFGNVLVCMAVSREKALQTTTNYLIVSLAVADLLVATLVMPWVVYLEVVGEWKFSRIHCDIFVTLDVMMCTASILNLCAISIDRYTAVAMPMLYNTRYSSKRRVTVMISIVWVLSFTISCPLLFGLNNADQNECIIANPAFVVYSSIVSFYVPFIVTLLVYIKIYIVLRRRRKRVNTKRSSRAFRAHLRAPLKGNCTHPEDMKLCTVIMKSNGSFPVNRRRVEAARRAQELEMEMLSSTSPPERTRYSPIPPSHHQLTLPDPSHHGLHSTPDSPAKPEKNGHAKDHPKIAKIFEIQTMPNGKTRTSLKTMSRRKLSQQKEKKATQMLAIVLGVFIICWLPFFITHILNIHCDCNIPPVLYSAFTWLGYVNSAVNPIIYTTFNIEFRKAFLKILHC
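PathHunter beta-arrestin assay in DiscoveRx D2 cells. Compounds were added with an EC20 of dopamine (50 nM final) for 90 min at 37 deg C. Luminescence was read 1 h after detection reagent, with 57 uM dopamine as the EC100 control.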
D2 PAM-2 = D2 dopamine receptor (human) potentiation | P14416 | HEK293 T-REx D2, calcium flux, EC20 dopamine potentiation | potentiation, % at 10 µM | 0.34% of 340,000 active | AID 485347;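 active = potentiation over 3 SD above the plate norm, cut at about 30% in these data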
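Tetracycline-induced HEK293 T-REx cells force-coupled to calcium signalling expressed D2; compounds were pin-added after a 10 s baseline, read kinetically 180 s, then an EC20 dopamine challenge followed with a further 180 s calcium read.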
D2 ag-1 = activates the human D2 dopamine receptor; P14416; DiscoveRx PathHunter D2 beta-arrestin, luminescence, 90 min; 100% = 57 uM dopamine signal; activation, % (test concentration not listed); 0.084% of 360,000 active; AID 624465; in the data active = activation above about 40%
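Agonist mode: compounds alone added to overnight-plated D2 PathHunter cells for 90 min at 37 C, with 57 uM final dopamine (EC100) defining full response. Beta-arrestin recruitment detected by chemiluminescent reagent, read after 1 h at ambient temperature.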
D2 ag-2 = D2 dopamine receptor (human) agonism; 0.53% of 340,000 active; AID 485358; HEK293 T-REx D2 cells, calcium flux agonist mode; activation, % at 2 µM;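 active = activation over 3 SD above normal in the single-dose calcium agonist read, cut at about 30% in these data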
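Agonism scored from kinetic calcium signal (1 read/sec, 180 s) following compound pin transfer, after a 10 s baseline. Cells: HEK293 Trex line expressing inducible D2 receptor coupled to calcium, dye-loaded after overnight culture at 30 C.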
D2 antagonist = antagonizes the human D2 dopamine receptor; P14416; HEK293 TREx D2 cells, calcium flux, dopamine EC80; inhibition, % at 10 µM; 2% of 340,000 active; AID 485344; in the data active = inhibition above about 30%; inactive = below that, where a call was filed
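Tetracycline-induced HEK293 TREx cells expressing D2 receptor forced-coupled to calcium signalling, loaded with no-wash calcium dye. Compounds added and calcium flux read 180 s, then dopamine added at EC80 and read a further 180 s.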
Large screens that a line does not name were inactive. Sampled rows, rich in hits. Any-hit rate of the full collection: about 2.4%.

Cc1cc(C)nc(Sc2ccc([N+](=O)[O-])cc2[N+](=O)[O-])n1	D2 PAM-1 70.0
COc1ccc(C2=NS(=O)(=O)N(C)C(C(=O)NCc3ccccn3)=C2)cc1OC	none
CC(C)NC(=O)/C(C#N)=C\c1ccc(N(C)C)o1	D2 antagonist 40
Cc1nn(-c2ccc(Cl)cc2)c2sc(C(=O)N3CCN(c4ccccn4)CC3)cc12	D2 PAM-2 31.6
Cc1ccc(C(=O)Nc2ccccn2)cc1S(=O)(=O)N1CCOCC1	D2 antagonist 35
CCCCC(=O)Oc1ccc2oc(-c3ccc(OC)cc3)cc(=O)c2c1	none (no result: D2 PAM-1, D2 ag-1, D2 antagonist)
CCOC(=O)c1ccc(NS(=O)(=O)c2c(C)[nH]c(C)c2C(=O)N2CCCCC2)cc1	D2 antagonist 69
Cc1c(C(=O)NCc2ccccc2)c(-c2ccccc2)nn1-c1ccccc1	D2 antagonist 36
Cc1ccc(Cl)cc1N1CCN(C(=O)c2ccc(C)c(-n3c(C)nc4cccnc43)c2)CC1	none (no result: D2 PAM-1, D2 ag-1, D2 antagonist)
CCCCNC1=CC(=O)C(=O)c2ccccc21	D2 ag-1 51
CCOc1ccc(/C=N/NC(=O)C2CCCC2)c(OCC)c1	none
COC(=O)CCC(=O)OC1(C)C(=O)C=C2C=C(C3CC3)N(CC3CC3)C=C2C1=O (configuration not stated)	none
COc1cccc(-c2nc(-c3ccccc3)c(-c3ccccc3)[nH]2)c1OCC(=O)O	D2 PAM-1 65.4
Cc1ccc(Nc2c([N+](=O)[O-])c(=O)oc3ccccc23)cc1	D2 antagonist 31
CCOc1ccc(N2CC(C(=O)NCCN3C(=O)S/C(=C\c4ccc(OC)cc4)C3=O)CC2=O)cc1 (configuration not stated)	none
COc1ccccc1CCNC(=O)c1nccnc1C(=O)O	none
O=C(C[C@@H]1C/C=C\CCC(=O)OC[C@H](Cc2ccccc2)NC1=O)N[C@@H](CO)Cc1ccccc1	none (no result: D2 PAM-2, D2 ag-2, D2 antagonist)
COc1cc(C(=O)NCC(=O)N/N=C/c2ccc(-c3ccc([N+](=O)[O-])cc3)o2)cc(OC)c1OC	none
C[C@H]1O[C@@H](O[C@H]2CC[C@@]3(C)C(CC[C@]4(C)C3C=C[C@]35OC[C@@]6(CCC(C)(C)C[C@H]63)[C@@H](O)C[C@]54C)[C@]2(C)CO)[C@H](O)[C@@H](O[C@@H]2O[C@H](CO)[C@@H](O)[C@H](O)[C@H]2O)[C@H]1O (some centres not stated)	none (no result: D2 PAM-2, D2 ag-2, D2 antagonist)
COc1ccc2c(c1OC)C(=O)N1c3ccccc3C(=O)N(c3ccc(F)cc3)C21 (configuration not stated)	D2 antagonist 40.6 (no result: D2 PAM-2)
CC1Sc2ccc(S(=O)(=O)N3CCC(C(=O)Nc4cccc(Cl)c4)CC3)cc2NC1=O (configuration not stated)	D2 antagonist 69
CCCNC(=O)C(Cc1cccc(Cl)c1)NC(=O)c1ccc(C#N)cc1 (configuration not stated)	none
COc1cc(OC)c(NC(=O)Cn2c(=O)c(C(F)(F)F)nc3ccccc32)cc1Cl	none (no result: D2 PAM-1, D2 ag-1, D2 antagonist)
Cc1ccc(C)c(NS(=O)(=O)c2c(C)nc3sccn3c2=O)c1	none
Cc1cccc(NC(=S)N(CCCN2CCOCC2)Cc2ccccn2)c1	D2 antagonist 40
COc1cc(NC(=O)N2c3ccccc3Sc3ccccc32)c(C(=O)O)cc1OC	D2 ag-1 50.4
Cc1cc(=O)oc2c3c(cc(OCC(=O)NCC(=O)N[C@H](C(=O)O)C(C)C)c12)OC(C)(C)CC3	D2 antagonist 30
OCC[C@@H]1C[C@H](O)[C@@H](O)[C@@]2(Cc3ccccc3CO2)O1	none
O=[N+]([O-])c1ccc(CNc2ccc(Cl)cc2)s1	D2 PAM-1 inconclusive, D2 antagonist 96
O=C(Nc1cccnc1Cl)c1cc2ccccc2o1	none
COc1cc(OC)cc(C(=O)Nc2ccc(S(=O)(=O)N3CCCCC3c3cccnc3)cc2)c1 (configuration not stated)	none (no result: D2 PAM-1, D2 ag-1, D2 antagonist)
CCOc1cc(/C=N/NC(=O)c2nnn(-c3nonc3N)c2C)ccc1OCc1cccc(F)c1	D2 PAM-2 55.0
Cn1c(=O)oc2cc(S(=O)(=O)N3CCOCC3)ccc21	D2 antagonist 45.9
CCOC(=O)c1c(C)oc2nc(C)nc(NCCc3ccc(SC)cc3)c12	none (no result: D2 PAM-1, D2 ag-1, D2 antagonist)
COC(=O)c1ccc(NC(=O)c2cc3cc4ccc(OC)c(Cl)c4nc3s2)cc1	none (no result: D2 PAM-1, D2 ag-1, D2 antagonist)
O=C(CSc1nc2c([nH]c3ccccc32)c(=O)n1-c1ccccc1F)Nc1cccc(C(F)(F)F)c1	none (no result: D2 PAM-1, D2 ag-1, D2 ag-2, D2 antagonist)
CC1Oc2ccccc2N(CC(=O)NC2CC2)C1=O (configuration not stated)	D2 antagonist 33 (no result: D2 PAM-2)
CC1CC(=O)Nc2ccccc2N1C(=O)CSc1ccc2ccccc2n1 (configuration not stated)	none (no result: D2 PAM-2, D2 ag-2, D2 antagonist)
CCN(Cc1ccccc1)C(=O)CCS(=O)(=O)c1ccc2c(c1)CCN2C(C)=O	none
Cc1c(Cl)c(C(=O)NNC(=S)NCc2ccco2)nn1C	D2 antagonist 35
O=C(NCC(Cl)c1ccc2ccccc2c1)c1c(F)cccc1F (configuration not stated)	D2 antagonist 69
COc1ccccc1OC(=O)CCN1c2ccccc2Sc2ccccc21	none
O=C1CC(c2cccs2)CC2=C1C(c1ccccc1)n1ncnc1N2 (configuration not stated)	none
COc1ccccc1OCCCCN1CCN(c2ccccc2OC)CC1	none
O=c1oc(-c2ccc(O)c(O)c2)cc2cc(O)cc(O)c12	D2 PAM-1 51.3, D2 ag-1 inconclusive (no result: D2 PAM-2, D2 ag-2, D2 antagonist)
COc1ccccc1N(CC(O)Cn1ccnc1C)S(=O)(=O)c1ccc(C)cc1 (configuration not stated)	D2 antagonist 67
CC1=C(C(=O)N2CCCCCC2)CC(CC(=O)NC2CCCCC2)C(=O)N1Cc1ccc(C(C)(C)C)cc1 (configuration not stated)	none (no result: D2 PAM-2, D2 ag-2, D2 antagonist)
CC(C)(C)CC(C)(C)NC(=S)NC1CCN(Cc2ccccc2)CC1	D2 antagonist 66.1
COc1cc2c(cc1OC)C(=O)C(Br)CC2 (configuration not stated)	D2 ag-1 46 (no result: D2 PAM-2, D2 ag-2, D2 antagonist)
O=C(c1cc(F)ccc1F)C1CCCN(C(=O)CCN2CCCCO2)C1 (configuration not stated)	D2 antagonist 32
Cc1ccc(NCc2cccn2-c2nnc(N3CCCCCC3)s2)cc1	none (no result: D2 PAM-1, D2 ag-1, D2 antagonist)
CCCN1C(=O)/C(=C/c2c(N3CCNC(=O)C3CC(=O)OCC)nc3c(C)cccn3c2=O)SC1=S (configuration not stated)	D2 ag-2 80.9
COc1ccc(F)cc1C(=O)C1CCCN(Cc2cccn2-c2cccnc2)C1 (configuration not stated)	D2 antagonist 74.0
O=C(Nc1nc2n(n1)C(c1ccc(Cl)cc1)CC(c1ccc(Cl)cc1)N2)c1ccco1 (configuration not stated)	D2 antagonist 32
Nc1nc2ccc(C(=O)N3CCCCC3)cc2s1	D2 antagonist 51.2
Cc1ccc(C(=O)NNc2ncnc3c2cnn3C)cc1	D2 antagonist 30.9
CC(=O)N1CCOc2ccc(S(=O)(=O)N(C)c3cccc(C)c3)cc21	none
COC(=O)c1ccc(NC(=O)Cn2nc(C(=O)Nc3ccc(C)cc3)ccc2=O)cc1	D2 antagonist 30.0

Source: PubChem
